Assay results as given in PubChem BioAssay AID1159580 (chemical genetic matrix, 2015).
The whole screen tested about 5,500 compounds, of which about 2,000 (36%) were called active. About 18% were inconclusive and are not listed. Cut-off read from the data, not from the text of the source: active = normalized growth mostly below about 0.91 (no sharp cut-off); inconclusive = no clear call, values can overlap the other calls; inactive = mostly above about 0.92. This is one part of the list.

Assay: chemical genetic growth profiling, strain panel (AID 1159580);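 note: tested at 20 µM; growth read once vehicle control cultures reached saturation at 30 °C; 1 = growth at the plate median or of vehicle wells; lower values mean less growth of the strain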
Conditions: growth OD

Measured: normalized growth

CN1CCCN=C1COC(=O)C(O)(c1ccccc1)C1CCCCC1 (configuration not stated)
inactive: S. cerevisiae deletion strains, locus YJR075W, strain HOC1, hits give low values 0.993 | S. cerevisiae deletion strains, locus YKL009W, strain mrt4, hits give low values 0.999 | S. cerevisiae deletion strains, locus YKL068W, hits give low values 0.989 | S. cerevisiae deletion strains, locus YKL085W, strain MDH1 (second series), hits give low values 1 | S. cerevisiae deletion strains, locus YKL085W, strain MDH1, hits give low values 1 | S. cerevisiae deletion strains, locus YKL160W, strain elf1, hits give low values 0.998 | S. cerevisiae deletion strains, locus YKL190W, strain CNB1, hits give low values 0.997 | S. cerevisiae deletion strains, locus YKR001C, strain vps1, hits give low values 0.975 | S. cerevisiae deletion strains, locus YKR026C, strain gcn3, hits give low values 0.997 | S. cerevisiae deletion strains, locus YKR091W, strain srl3, hits give low values 1 | S. cerevisiae deletion strains, locus YLL001W, strain dnm1, hits give low values 0.989 | S. cerevisiae deletion strains, locus YLL026W, hits give low values 0.991 | S. cerevisiae deletion strains, locus YLL041C, strain sdh2, hits give low values 0.998 | S. cerevisiae deletion strains, locus YLR027C, strain aat2, hits give low values 0.993 | S. cerevisiae deletion strains, locus YLR039C, strain RIC1, hits give low values 1.02 | S. cerevisiae deletion strains, locus YLR058C, strain SHM2, hits give low values 1.01 | S. cerevisiae deletion strains, locus YLR102C, strain apc9, hits give low values 0.993 | S. cerevisiae deletion strains, locus YLR113W, strain HOG1, hits give low values 1.01 | S. cerevisiae deletion strains, locus YLR221C, strain rsa3, hits give low values 0.992 | S. cerevisiae deletion strains, locus YLR258W, strain gsy2, hits give low values 1 | S. cerevisiae deletion strains, locus YLR262C, strain YPT6 (second series), hits give low values 0.988 | S. cerevisiae deletion strains, locus YLR262C, strain YPT6, hits give low values 1.02 | S. cerevisiae deletion strains, locus YLR268W, strain sec22, hits give low values 0.971 | S. cerevisiae deletion strains, locus YLR320W, strain mms22, hits give low values 1.01 | S. cerevisiae deletion strains, locus YLR330W, strain CHS5, hits give low values 1.01 | S. cerevisiae deletion strains, locus YLR342W, strain FKS1 (second series), hits give low values 1.02 | S. cerevisiae deletion strains, locus YLR342W, strain FKS1, hits give low values 1 | S. cerevisiae deletion strains, locus YLR357W, strain rsc2, hits give low values 0.976 | S. cerevisiae deletion strains, locus YLR370C, strain arc18, hits give low values 0.992 | S. cerevisiae deletion strains, locus YLR371W, strain rom2, hits give low values 0.993 | S. cerevisiae deletion strains, locus YLR384C, strain iki3, hits give low values 0.982 | S. cerevisiae deletion strains, locus YLR418C, strain cdc73, hits give low values 0.973 | S. cerevisiae deletion strains, locus YML016C, strain PPZ1, hits give low values 1.01 | S. cerevisiae deletion strains, locus YML032C, strain rad52, hits give low values 0.979 | S. cerevisiae deletion strains, locus YML120C, strain ndi1, hits give low values 1 | S. cerevisiae deletion strains, locus YML124C, strain tub3, hits give low values 0.992 | S. cerevisiae deletion strains, locus YMR058W, strain fet3, hits give low values 0.95 | S. cerevisiae deletion strains, locus YMR078C, strain ctf18, hits give low values 0.992 | S. cerevisiae deletion strains, locus YMR125W, strain sto1, hits give low values 0.992 | S. cerevisiae deletion strains, locus YMR129W, hits give low values 0.995 | S. cerevisiae deletion strains, locus YMR205C, strain PFK2, hits give low values 0.993 | S. cerevisiae deletion strains, locus YMR223W, strain ubp8, hits give low values 1 | S. cerevisiae deletion strains, locus YMR231W, strain pep5, hits give low values 0.99 | S. cerevisiae deletion strains, locus YMR263W, strain SAP30, hits give low values 1.01 | S. cerevisiae deletion strains, locus YMR307W, strain GAS1, hits give low values 1.03 | S. cerevisiae deletion strains, locus YNL067W, strain RPL9B, hits give low values 0.992 | S. cerevisiae deletion strains, locus YNL071W, strain lat1, hits give low values 0.994 | S. cerevisiae deletion strains, locus YNL128W, strain TEP1, hits give low values 1.01 | S. cerevisiae deletion strains, locus YNL153C, strain GIM3, hits give low values 1 | S. cerevisiae deletion strains, locus YNL183C, strain NPR1, hits give low values 0.947 | S. cerevisiae deletion strains, locus YNL209W, strain ssb2, hits give low values 0.99 | S. cerevisiae deletion strains, locus YNL233W, strain BNI4, hits give low values 0.998 | S. cerevisiae deletion strains, locus YNL248C, strain rpa49, hits give low values 0.993 | S. cerevisiae deletion strains, locus YNL250W, strain rad50, hits give low values 0.988 | S. cerevisiae deletion strains, locus YNL271C, strain bni1, hits give low values 0.987 | S. cerevisiae deletion strains, locus YNL298W, strain CLA4, hits give low values 0.994 | S. cerevisiae deletion strains, locus YNL307C, strain MCK1, hits give low values 0.981 | S. cerevisiae deletion strains, locus YNL322C, strain KRE1 (second series), hits give low values 1 | S. cerevisiae deletion strains, locus YNL322C, strain KRE1, hits give low values 1 | S. cerevisiae deletion strains, locus YNR049C, strain mso1, hits give low values 0.994 | S. cerevisiae deletion strains, locus YNR052C, strain pop2, hits give low values 0.999 | S. cerevisiae deletion strains, locus YOL006C, strain TOP1, hits give low values 1.04 | S. cerevisiae deletion strains, locus YOL012C, strain htz1 0.733 | S. cerevisiae deletion strains, locus YOL147C, strain pex11, hits give low values 0.99 | S. cerevisiae deletion strains, locus YOR001W, strain rrp6, hits give low values 1.01 | S. cerevisiae deletion strains, locus YOR061W, strain CKA2, hits give low values 1.01 | S. cerevisiae deletion strains, locus YOR069W, strain VPS5, hits give low values 1.01 | S. cerevisiae deletion strains, locus YOR070C, strain gyp1, hits give low values 1.01 | S. cerevisiae deletion strains, locus YOR080W, strain dia2, hits give low values 0.996 | S. cerevisiae deletion strains, locus YOR083W, strain WHI5, hits give low values 0.995 | S. cerevisiae deletion strains, locus YOR106W, strain vam3, hits give low values 1.01 | S. cerevisiae deletion strains, locus YOR136W, strain idh2, hits give low values 0.991 | S. cerevisiae deletion strains, locus YOR144C, strain elg1, hits give low values 0.991 | S. cerevisiae deletion strains, locus YOR184W, strain ser1, hits give low values 1 | S. cerevisiae deletion strains, locus YOR231W, strain MKK1, hits give low values 1 | S. cerevisiae deletion strains, locus YOR265W, strain rbl2, hits give low values 0.984 | S. cerevisiae deletion strains, locus YOR270C, strain vph1, hits give low values 1.02 | S. cerevisiae deletion strains, locus YOR290C, strain snf2, hits give low values 1.02 | S. cerevisiae deletion strains, locus YOR316C, strain cot1, hits give low values 1 | S. cerevisiae deletion strains, locus YPL051W, strain arl3, hits give low values 0.997 | S. cerevisiae deletion strains, locus YPL055C, strain LGE1, hits give low values 0.998 | S. cerevisiae deletion strains, locus YPL078C, strain atp4, hits give low values 0.998 | S. cerevisiae deletion strains, locus YPL106C, strain sse1, hits give low values 0.989 | S. cerevisiae deletion strains, locus YPL240C, strain hsp82, hits give low values 0.991 | S. cerevisiae deletion strains, locus YPL241C, strain CIN2, hits give low values 1.01 | S. cerevisiae deletion strains, locus YPL256C, strain CLN2, hits give low values 0.992 | S. cerevisiae deletion strains, locus YPR119W, strain clb2, hits give low values 0.993 | S. cerevisiae deletion strains, locus YPR141C, strain kar3, hits give low values 0.994 | S. cerevisiae deletion strains, locus YPR163C, strain tif3, hits give low values 0.991 | S. cerevisiae deletion strains, locus YPR167C, strain met16, hits give low values 0.987 | S. cerevisiae deletion strains, strain wtn01, hits give low values 0.966 | S. cerevisiae strains, strain wild type, hits give low values 1
